Where “and” joins values, the source holds several entries; their conditions need not be identical. Identical values can stand only once. For part of these data: Results with a measured potency or affinity are listed apart. Calls of active or inactive are those of the source. Rule as the data show it, unless noted: active = parasite load remaining mostly below about 12% (no sharp cut-off); inactive = mostly above about 10%. Bridge positions count the residues as written; N and C are the ends. Square brackets hold non-standard residues; d marks the D form. Peptide text beside a SMILES is read from it. * marks the point of attachment. Octanoyl(6-Me) = CCC(C)CCCCC(=O)*; Dab = NCC[CH](N)C(=O)O
How the values were obtained:
[1] = P. berghei load reduction in hepatocytes – cell-based, HepG2, luciferase luminescence, HepG2 viability, primary screen (AID 624349);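 also: 100% = mean of DMSO negative control wells on the same plate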; conditions: P. berghei liver stage in HepG2, luciferase luminescence, concentration not given here; parasite load remaining: stronger effect = lower value; viability: measured here: HepG2 viability without parasites
[2] = target: 6-phosphogluconate dehydrogenase, decarboxylating (Homo sapiens) (UniProt P52209); assay: inhibition of human phosphogluconate dehydrogenase – biochemical, recombinant enzyme, NADPH absorbance, primary screen (AID 1159550;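 active = at least 20% inhibition of 6-phosphogluconate dehydrogenase activity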); conditions: recombinant 6PGD, NADPH absorbance 341 nm; at 10 µM; stronger effect = higher value
Sequence of 6-phosphogluconate dehydrogenase, decarboxylating (Homo sapiens) (P52209 whole entry, looked up): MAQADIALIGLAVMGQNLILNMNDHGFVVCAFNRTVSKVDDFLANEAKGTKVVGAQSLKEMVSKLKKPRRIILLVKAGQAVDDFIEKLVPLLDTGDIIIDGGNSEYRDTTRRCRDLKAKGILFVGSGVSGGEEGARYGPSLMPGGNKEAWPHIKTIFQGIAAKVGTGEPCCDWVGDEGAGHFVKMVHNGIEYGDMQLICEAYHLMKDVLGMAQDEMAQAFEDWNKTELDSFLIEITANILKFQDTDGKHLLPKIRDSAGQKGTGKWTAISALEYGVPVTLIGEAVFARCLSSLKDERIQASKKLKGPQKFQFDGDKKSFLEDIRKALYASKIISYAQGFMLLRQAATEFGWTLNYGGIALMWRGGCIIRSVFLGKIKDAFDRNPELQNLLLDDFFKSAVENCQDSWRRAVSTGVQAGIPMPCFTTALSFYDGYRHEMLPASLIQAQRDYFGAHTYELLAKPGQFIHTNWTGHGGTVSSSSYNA

[3] = EMT-state selective cytotoxicity in co-culture – imaging, PC-3E GFP, TEM4-18 mCherry, primary screen (AID 1345086;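 active = compounds killing one labelled cell type while sparing the other, by normalised counts and ratio limits, not self-fluorescent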;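 as to all read-outs here: cells exposed to compound for 72 h before imaging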;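 as to red/green cell ratio (normalised): normalised mesenchymal count divided by normalised epithelial count so high means epithelial killing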); conditions: PC-3E GFP / TEM4-18 mCherry co-culture, imaging cell counts, at 1 µM; for red/green cell ratio (normalised): actives lie on both sides, counts scaled to control wells, 1 = unselective
[4] = viability loss with induced miR-34 in A549 – imaging, A549 dox-inducible miR-34, nuclei and caspase counts, primary screen (AID 1347080;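 active = compounds whose cell count with miR-34 switched on is under 0.7 times the count with it off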); conditions: A549 miR-34 inducible, Hoechst nuclei count, 48 h
[5] = target: NAD(+) hydrolase SARM1 (Homo sapiens) (UniProt Q6SZW1); assay: blocking NAD cleavage by SARM1 SAM-TIR – cell lysate, NAD-Glo luminescence (AID 1508614;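 active = compound whose remaining NAD level is above about 45 nM, limit read from the data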;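 also: higher remaining NAD means stronger inhibition of SARM1 NADase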); conditions: SAM-TIR HEK293T lysate NADase, at 1 µM, stronger effect = higher value
Sequence of NAD(+) hydrolase SARM1 (Homo sapiens) (Q6SZW1 whole entry, looked up, the tested form may be a part): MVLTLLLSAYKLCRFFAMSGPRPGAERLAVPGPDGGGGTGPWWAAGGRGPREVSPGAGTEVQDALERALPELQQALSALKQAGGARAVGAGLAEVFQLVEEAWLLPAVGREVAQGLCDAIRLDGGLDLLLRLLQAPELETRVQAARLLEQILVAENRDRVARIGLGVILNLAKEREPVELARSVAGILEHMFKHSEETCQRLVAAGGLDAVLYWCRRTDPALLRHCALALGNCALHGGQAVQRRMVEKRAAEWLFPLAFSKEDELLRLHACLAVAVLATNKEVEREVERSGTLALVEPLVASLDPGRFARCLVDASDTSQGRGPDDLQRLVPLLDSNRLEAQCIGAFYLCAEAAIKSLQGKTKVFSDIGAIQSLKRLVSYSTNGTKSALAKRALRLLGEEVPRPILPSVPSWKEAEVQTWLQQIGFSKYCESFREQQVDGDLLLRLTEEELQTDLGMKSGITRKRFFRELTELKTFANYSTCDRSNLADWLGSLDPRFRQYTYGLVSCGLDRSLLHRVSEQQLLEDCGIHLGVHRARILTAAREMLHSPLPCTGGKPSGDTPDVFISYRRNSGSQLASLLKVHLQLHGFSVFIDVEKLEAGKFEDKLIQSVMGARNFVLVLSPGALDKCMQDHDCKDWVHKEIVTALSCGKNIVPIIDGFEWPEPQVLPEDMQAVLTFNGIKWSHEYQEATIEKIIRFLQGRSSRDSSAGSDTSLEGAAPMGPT

[6] = target: Mitogen-activated protein kinase 7 (Homo sapiens) (UniProt Q13164); assay: Gal4-ERK5 driven luciferase induction – cell-based, HTS, primary screen (AID 1508626;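 active = luciferase signal above three times the same-plate solvent-only control wells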;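 also: luciferase driven by Gal4-ERK5 fusion binding five Gal4 sites before minimal TATA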); conditions: HeLa Gal4-ERK5 transactivation, 18 h, at 5 µM, stronger effect = higher value
Sequence of Mitogen-activated protein kinase 7 (Homo sapiens) (Q13164 whole entry, looked up, the tested form may be a part): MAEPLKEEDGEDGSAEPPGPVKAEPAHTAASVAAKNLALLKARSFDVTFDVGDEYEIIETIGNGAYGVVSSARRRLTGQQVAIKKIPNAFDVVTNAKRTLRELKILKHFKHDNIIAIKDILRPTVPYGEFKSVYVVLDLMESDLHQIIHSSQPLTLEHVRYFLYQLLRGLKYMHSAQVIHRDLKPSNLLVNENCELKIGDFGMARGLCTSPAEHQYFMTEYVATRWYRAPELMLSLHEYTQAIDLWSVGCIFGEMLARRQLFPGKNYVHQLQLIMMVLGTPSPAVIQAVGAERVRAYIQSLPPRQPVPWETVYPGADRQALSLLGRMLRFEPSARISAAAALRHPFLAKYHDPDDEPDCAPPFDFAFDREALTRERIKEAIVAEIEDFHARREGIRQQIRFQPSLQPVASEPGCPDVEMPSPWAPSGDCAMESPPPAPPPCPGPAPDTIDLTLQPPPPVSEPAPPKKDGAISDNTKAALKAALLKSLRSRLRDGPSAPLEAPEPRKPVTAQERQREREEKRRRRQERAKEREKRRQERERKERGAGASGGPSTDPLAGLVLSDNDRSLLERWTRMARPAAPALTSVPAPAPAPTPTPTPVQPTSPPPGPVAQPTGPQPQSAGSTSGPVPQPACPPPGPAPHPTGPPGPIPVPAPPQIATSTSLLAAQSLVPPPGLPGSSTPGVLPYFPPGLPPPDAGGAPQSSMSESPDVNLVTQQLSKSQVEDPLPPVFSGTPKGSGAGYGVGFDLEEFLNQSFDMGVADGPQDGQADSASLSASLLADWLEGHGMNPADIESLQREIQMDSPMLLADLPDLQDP

[7] = compounds altering viability of human ES cells (AID 493140; call rule not given here;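 also: cells exposed to compounds for four days before counting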); conditions: human embryonic stem cell survival screen; stronger effect = higher value
[8] = blockers of polyQ-driven CASP3 activation – cell-based (AID 1583); conditions: polyglutamine-induced caspase-3 activation, cell assay; stronger effect = higher value;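 tested at 10 µM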
[9] = yeast 75Q aggregation reduction – 75Q-TubU reporter (AID 1593); conditions: Yeast 75Q polyglutamine aggregation reporter
[10] = restoration of touch response, mutant HTT neurons – whole organism, C. elegans mechanosensory neurons, N-terminal huntingtin (AID 1599); conditions: C. elegans polyQ-huntingtin mechanosensory neurons, stronger effect = higher value
[11] = blockers of cytochrome c efflux from mitochondria – biochemical, purified mitochondria (AID 1603); conditions: stronger effect = lower value;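 also: mouse liver mitochondria challenged with calcium chloride; signal normalized to the plate average as 100%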
[12] = polyglutamine aggregate formation blockers (AID 1604); conditions: polyglutamine-induced protein aggregation inhibition assay; stronger effect = higher value; tested at 2.5 µM
[13] = glutamate transport activators, MN-1 cells, MN-1 cell line (AID 1612); conditions: MN-1 motor neuron cells, stronger effect = higher value;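 also: tested at 1 µM final; 0% = mean of DMSO vehicle wells on each plate; positive means more glutamate uptake than control and negative means less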
[14] = GFP-Q80 aggregate reduction, neuronal-like cells, cell-based, NGF-treated PC12, GFPQ80 (AID 1614); conditions: PC12 NGF-treated GFP-polyQ80 inclusion reduction;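 also: lower means fewer inclusions and 0 means no inclusions at all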
[15] = 75Q-TubH aggregate inhibition, S. cerevisiae, yeast (AID 1616); conditions: S. cerevisiae 75Q-TubH polyglutamine aggregation suppression; stronger effect = higher value
[16] = galactose survival enhancers in mitochondrial complex I cybrids – cell-based, galactose medium, ATP luminescence, primary screen (AID 1645843;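 active = z-score of at least 1.8 in each of two replicates, scored against plate mean and spread of sample wells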;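 also: positive z means more ATP and so rescue of galactose-driven cybrid death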); conditions: complex I mutant cybrid cells, 72 h, stronger effect = higher value
[17] = measured here: epithelial PC-3E GFP cell survival
[18] = measured here: mesenchymal TEM4-18 mCherry cell survival
[19] = stronger effect = lower value, cell number ratio, induced over uninduced
[20] = measured here: relative caspase fold change +Dox/-Dox
[21] = measured here: total cells with miR-34 induction, stronger effect = lower value
[22] = measured here: total cells without miR-34 induction

CCCCCCCCCc1ccc(OCCOCCOCCOCCOCCOCCOCCOCCOCCO)cc1
parasite load remaining [1]: -0.79% (active)
viability [1]: 85%
inhibition [2]: -15.2% (inactive)
red/green cell ratio (normalised) [3]: 1.03 (inactive)
normalised cell number [3, 17]: 1.14
normalised cell number [3, 18]: 1.18
fold change [4, 19]: 0.78 (inactive)
fold change [4, 20]: 2.5
cell count [4, 21]: 2440
cell count [4, 22]: 3120
remaining NAD [5]: 10 nM (inactive)
luciferase signal [6]: 40 AU (inactive)

C[n+]1cccc(C(=O)[O-])c1
parasite load remaining [1]: 79.8% (inactive)
viability [1]: 103%
inhibition [2]: -5.32% (inactive)
red/green cell ratio (normalised) [3]: 0.83 (inactive)
normalised cell number [3, 17]: 0.9
normalised cell number [3, 18]: 0.75
fold change [4, 19]: 0.877 (inactive)
fold change [4, 20]: 1.44
cell count [4, 21]: 9790
cell count [4, 22]: 11200
luciferase signal [6]: 44 AU (inactive)

O=c1ccc2cc(O)c(O)cc2o1
survival [7]: 5.75 (inactive)
parasite load remaining [1]: 19.5% (inactive) and 73.2% (inactive)
viability [1]: 92.8% and 68.7%
inhibition [2]: 2.61% (inactive)
red/green cell ratio (normalised) [3]: 1.16 (inactive)
normalised cell number [3, 17]: 0.88
normalised cell number [3, 18]: 1.02
fold change [4, 19]: 0.832 (inactive)
fold change [4, 20]: 1.64
cell count [4, 21]: 6390
cell count [4, 22]: 7680
luciferase signal [6]: 72 AU (inactive)

O=c1[nH]c(=O)n(C2C[C@H](O)[C@@H](CO)O2)cc1C(F)(F)F (stereo not given in full)
parasite load remaining [1]: 74% (inactive) and 246% (inactive) and 30.9% (inactive)
viability [1]: 71.7% and 82.9% and 99%
inhibition [2]: 10.3% (inactive)
red/green cell ratio (normalised) [3]: 1.34 (inactive)
normalised cell number [3, 17]: 0.93
normalised cell number [3, 18]: 1.25
fold change [4, 19]: 1.06 (inactive) and 0.925 (inactive)
fold change [4, 20]: 0.737 and 3.77
cell count [4, 21]: 2260 and 12300
cell count [4, 22]: 2140 and 13300

CN1C(CC(=O)c2ccccc2)CCCC1CC(O)c1ccccc1 (stereo not given)
inhibition [8]: 17.8%
score [9]: 1.4
rescue above control [10]: -4.31
cytochrome c release ratio [11]: 0.5
inhibition of aggregation [12]: 65.4%
glutamate uptake change [13]: 3.53%
inclusion score [14]: 2
aggregation suppression score [15]: 1.27
parasite load remaining [1]: 97.3% (inactive)
viability [1]: 69.7%
inhibition [2]: -10.3% (inactive)
red/green cell ratio (normalised) [3]: 1.04 (inactive)
normalised cell number [3, 17]: 0.88
normalised cell number [3, 18]: 0.92
fold change [4, 19]: 0.965 (inactive)
fold change [4, 20]: 1.77
cell count [4, 21]: 10200
cell count [4, 22]: 10600
remaining NAD [5]: 10 nM (inactive)
luciferase signal [6]: 268 AU (active)
z-score [16]: 0.16 (inactive)

C1CNCCN1
inhibition [8]: 15.3%
score [9]: 1.95
rescue above control [10]: -1.97
cytochrome c release ratio [11]: 1.16
inhibition of aggregation [12]: 15.4%
glutamate uptake change [13]: -12.2%
inclusion score [14]: 2
aggregation suppression score [15]: 1.67
parasite load remaining [1]: 96.9% (inactive) and 59.4% (inactive)
viability [1]: 74.5% and 108%
inhibition [2]: 7.35% (inactive)
red/green cell ratio (normalised) [3]: 1.22 (inactive)
normalised cell number [3, 17]: 0.8
normalised cell number [3, 18]: 0.98
fold change [4, 19]: 0.887 (inactive)
fold change [4, 20]: 2.06
cell count [4, 21]: 11000
cell count [4, 22]: 12400
remaining NAD [5]: 10 nM (inactive)
luciferase signal [6]: 560 AU (inactive)

CCC(C)CCCCC(=O)NC(CCN)C(=O)NC(C(=O)NC(CCN)C(=O)NC1CCNC(=O)C(C(C)O)NC(=O)C(CCN)NC(=O)C(CCN)NC(=O)C(CC(C)C)NC(=O)C(Cc2ccccc2)NC(=O)C(CCN)NC1=O)C(C)O (stereo not given) ({Octanoyl(6-Me)}-[Dab]T[Dab][Dab][Dab]FL[Dab][Dab]T; lactam 4-C; configuration not given here)
inhibition [8]: 15%
score [9]: 0.73
rescue above control [10]: 0
cytochrome c release ratio [11]: 7.61
inhibition of aggregation [12]: 70.5%
glutamate uptake change [13]: -11.7%
inclusion score [14]: 2
aggregation suppression score [15]: 0.739
parasite load remaining [1]: 82.5% (inactive) and 41.4% (inactive)
viability [1]: 77.7% and 91.4%
inhibition [2]: 11% (inactive)
red/green cell ratio (normalised) [3]: 1.23 (inactive)
normalised cell number [3, 17]: 0.93
normalised cell number [3, 18]: 1.14
fold change [4, 19]: 0.886 (inactive)
fold change [4, 20]: 2.98
cell count [4, 21]: 11700
cell count [4, 22]: 13200
remaining NAD [5]: 10 nM (inactive)

COc1cc(C)c(C(=O)Oc2cc(C)c(C(=O)O)c(O)c2C)c(OC)c1C
inhibition [2]: 17.4% (inactive)
red/green cell ratio (normalised) [3]: 1.11 (inactive)
normalised cell number [3, 17]: 0.88
normalised cell number [3, 18]: 0.98
luciferase signal [6]: 92 AU (inactive)

COc1ccc2c(c1)O[C@@H]1COc3cc(OC)c(OC)cc3[C@@H]1C2=O
inhibition [2]: -2.95% (inactive)
red/green cell ratio (normalised) [3]: 0.88 (inactive)
normalised cell number [3, 17]: 0.9
normalised cell number [3, 18]: 0.79
luciferase signal [6]: 68 AU (inactive)

C=C(C)[C@H]1COc2cc3oc(=O)ccc3cc2O1
inhibition [2]: 5.71% (inactive)
red/green cell ratio (normalised) [3]: 0.95 (inactive)
normalised cell number [3, 17]: 1.17
normalised cell number [3, 18]: 1.11
luciferase signal [6]: 44 AU (inactive)

— PubChem BioAssay
